Among the test systems are HCT-15 colon; HT29 colon; SNB-75 CNS; SNB-19 CNS; U251 CNS; PC-3 prostate; SK-MEL-5 melanoma; UACC-62 melanoma; LOX IMVI melanoma; SK-MEL-28 melanoma; SK-MEL-2 melanoma; EKVX NSCLC; SN12C renal; UO-31 renal; TK-10 renal; ACHN renal; CAKI-1 renal; A498 renal; CCRF-CEM leukemia; MOLT-4 leukemia.
Common to all, as to assay: NCI-60 one-dose screen, 48 h (100 = growth as untreated, 0 = no growth, -100 = all killed)
Details in all cases: 10 µM

The source of these data is PubChem BioAssay (NCI).

This is part of a sample that, as a whole, favours compounds with a hit. Of some 83,000 tested, about 20% had one in any assay.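 Single-concentration screen, 48 h exposure, 96-well plates. Endpoint: percent growth. Below 10 = active.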 A number with no mark means an inactive call. Activity calls are given as the source filed them.

`C=C(C)[C@@H]1CC[C@]2(COP(=O)(OCC)OCC)CC[C@]3(C)[C@H](CC[C@@H]4[C@@](C)(CCCN)[C@H](C(=C)C)CC[C@]43C)[C@@H]12`: the growth was 9.75% (active) in the assay on HCT-15 colon; 5.73% (active) in the assay on HT29 colon; 34.4% with SNB-75 CNS; 40.4% in the assay with SNB-19 CNS; 21% with U251 CNS; 13.1% in the assay on PC-3 prostate. Further, the growth was -47.6% (active) in the assay on SK-MEL-5 melanoma; 35.3% in the assay with UACC-62 melanoma; 1.01% (active) with LOX IMVI melanoma; 31.7% in the assay on SK-MEL-28 melanoma; 27.2% in the assay with SK-MEL-2 melanoma; 21.6% with EKVX NSCLC. The growth with SN12C renal is 14.7%; with UO-31 renal it was 16.7%; in the assay with TK-10 renal, 57.4%; in the assay with ACHN renal, 22.3%; in the assay with CAKI-1 renal, 19.5%; in the assay with A498 renal it was 61.1%. Also, in the assay with CCRF-CEM leukemia, the growth is 2.27% (active).
With `COc1ccc2[nH]c(O)c(N=NC(=O)COc3ccc(NC(=O)Nc4ccc(Cl)c(Cl)c4)cc3)c2c1`, the growth with HCT-15 colon was 56.1%; with HT29 colon, -88.4% (active); in the assay with SNB-75 CNS, -37% (active); with SNB-19 CNS, 7.22% (active); in the assay on U251 CNS, -94.2% (active); with PC-3 prostate, -33.4% (active). The growth was -56.3% (active) in the assay on SK-MEL-5 melanoma; 14.4% in the assay with UACC-62 melanoma; -100% (active) in the assay with LOX IMVI melanoma; -59.8% (active) in the assay with SK-MEL-28 melanoma; 14.5% in the assay with SK-MEL-2 melanoma; 31.9% in the assay with EKVX NSCLC. Moreover, the growth in the assay on SN12C renal is -42% (active); with UO-31 renal, 111%; with TK-10 renal, 15.5%; with ACHN renal, 57%; in the assay on CAKI-1 renal, 60.7%; in the assay on A498 renal it was -1.89% (active). Further, the growth with CCRF-CEM leukemia is 20.8%.
As for `COc1ccc2[nH]c(O)c(N=NC(=O)c3cc(-c4ccc(C)cc4)nc4ccccc34)c2c1`, the growth in the assay on HCT-15 colon was 62.8%; with HT29 colon it was 113%; in the assay with SNB-75 CNS, 95.4%; in the assay on SNB-19 CNS, 95.1%; in the assay on U251 CNS it was 88.5%; in the assay on PC-3 prostate it was 93.6%. The growth in the assay on SK-MEL-5 melanoma was 94.6%; in the assay with UACC-62 melanoma, 96.5%; in the assay on LOX IMVI melanoma it was 83.5%; in the assay with SK-MEL-28 melanoma it was 97.5%; in the assay on SK-MEL-2 melanoma, 111%; in the assay on EKVX NSCLC, 97.6%. For the same compound, the growth is 92.1% in the assay with SN12C renal; 69.9% in the assay with UO-31 renal; 117% with TK-10 renal; 81% in the assay with ACHN renal; 95.5% with CAKI-1 renal; 126% in the assay with A498 renal. Moreover, the growth in the assay with CCRF-CEM leukemia was 52.1%.
Take `COc1cc(Cn2c(C(F)(F)F)cc3c(Cl)ncnc32)ccn1`: the growth in the assay with HCT-15 colon is -48.3% (active); with HT29 colon, 69.7%; in the assay on SNB-75 CNS, -60.9% (active); in the assay with SNB-19 CNS it was -8.63% (active); in the assay with U251 CNS it was 12.7%; in the assay on PC-3 prostate, 29.3%. Also, the growth in the assay on SK-MEL-5 melanoma was -20.4% (active); in the assay on UACC-62 melanoma it was 0.529% (active); in the assay with LOX IMVI melanoma it was -100% (active); with SK-MEL-28 melanoma, 27.9%; in the assay on SK-MEL-2 melanoma, -81.7% (active); in the assay with EKVX NSCLC it was 73%. Moreover, the growth with SN12C renal was 51.3%; in the assay on UO-31 renal it was 68.3%; with TK-10 renal it was 97.1%; with ACHN renal, 74.8%; with CAKI-1 renal it was -57.6% (active); in the assay with A498 renal it was 103%. In the assay with CCRF-CEM leukemia, the growth was -14.3% (active).
With `Cc1cc2c(c(O)c1Br)-c1ncoc1C(=O)[C@]1(C)CC[C@H](C(C)C)[C@H]21`, the growth with HCT-15 colon is 7.31% (active); in the assay on HT29 colon, 5.42% (active); with SNB-75 CNS, 59.6%; in the assay with SNB-19 CNS, 45%; in the assay with U251 CNS, 26.7%; in the assay with PC-3 prostate, 9.6% (active). Further, the growth in the assay on SK-MEL-5 melanoma is -29.9% (active); in the assay on UACC-62 melanoma, 33.1%; in the assay with LOX IMVI melanoma it was 35.6%; in the assay on SK-MEL-28 melanoma it was 46.6%; with SK-MEL-2 melanoma, 4.52% (active); in the assay with EKVX NSCLC, 46.7%. For the same compound, the growth was 54.5% in the assay on SN12C renal; 50.3% with UO-31 renal; 68.8% with TK-10 renal; 52.2% in the assay with ACHN renal; 55.4% with CAKI-1 renal; 104% in the assay with A498 renal. The growth with CCRF-CEM leukemia was 14.2%.
On to `COc1ccc2[nH]c(=O)c(CSc3ccc(Nc4nccc(-c5ccc(Cl)cc5)n4)cc3)cc2c1`, for which the growth was 97% with HCT-15 colon; 104% in the assay with HT29 colon; 110% in the assay with SNB-75 CNS; 71.6% in the assay on SNB-19 CNS; 94.2% in the assay with U251 CNS; 83.2% in the assay on PC-3 prostate. Further, the growth in the assay on SK-MEL-5 melanoma was 98.4%; with UACC-62 melanoma, 105%; with LOX IMVI melanoma it was 89%; in the assay on SK-MEL-28 melanoma, 109%; in the assay with SK-MEL-2 melanoma, 94.3%; with EKVX NSCLC, 86.8%. Further, the growth in the assay on SN12C renal is 83.7%; in the assay with UO-31 renal, 85.5%; with TK-10 renal, 124%; in the assay on ACHN renal, 90.3%; in the assay with CAKI-1 renal, 76.3%; in the assay with A498 renal it was 141%. Also, the growth in the assay with CCRF-CEM leukemia is 96.7%; in the assay on MOLT-4 leukemia, 84.4%.
As for `COc1ccccc1[C@H]1C(C(=O)c2ccc(Cl)cc2)C2(N[C@@H]1c1ccccc1)C(=O)Nc1ccccc12` (some centres undefined), the growth in the assay on HCT-15 colon is -18.7% (active); with HT29 colon it was -53.1% (active); in the assay with SNB-75 CNS, 55.6%; in the assay on SNB-19 CNS it was 13.7%; in the assay with U251 CNS, -31% (active); in the assay with PC-3 prostate, 5.37% (active). Moreover, the growth with SK-MEL-5 melanoma is -87.2% (active); in the assay with UACC-62 melanoma it was -74.9% (active); in the assay on LOX IMVI melanoma, -97.3% (active); in the assay on SK-MEL-28 melanoma, -36.6% (active); in the assay with SK-MEL-2 melanoma it was -85.9% (active); in the assay with EKVX NSCLC it was 3.23% (active). Also, the growth with SN12C renal was -89% (active); with UO-31 renal, 1.13% (active); in the assay on TK-10 renal, 8.59% (active); in the assay with ACHN renal it was -3.58% (active); with CAKI-1 renal, 4.17% (active); in the assay with A498 renal it was -19.2% (active). Further, the growth in the assay on CCRF-CEM leukemia is 4.07% (active); in the assay on MOLT-4 leukemia it was -17.7% (active).
For `CC(C)NC(=O)c1cc(-c2ccc(NC(=O)Nc3ccc(N4CCN(C)CC4)c(C(F)(F)F)c3)cc2)nc2cccnc12`, the growth in the assay on HCT-15 colon is -89.6% (active); in the assay with HT29 colon, -86.6% (active); in the assay with SNB-75 CNS, -96.2% (active); in the assay on SNB-19 CNS, -93.2% (active); in the assay with U251 CNS, -86.2% (active); with PC-3 prostate it was -72.9% (active). Also, the growth with SK-MEL-5 melanoma is -100% (active); with UACC-62 melanoma, -97.1% (active); in the assay with LOX IMVI melanoma it was -99.2% (active); with SK-MEL-28 melanoma it was -99.3% (active); in the assay on SK-MEL-2 melanoma, -81.9% (active); in the assay on EKVX NSCLC, -92.4% (active). For the same compound, the growth in the assay with SN12C renal is -92.9% (active); with UO-31 renal it was -97.4% (active); in the assay on TK-10 renal it was -93.6% (active); in the assay with ACHN renal it was -100% (active); in the assay with CAKI-1 renal, -93.6% (active); in the assay on A498 renal, -97.7% (active). Also, the growth in the assay with CCRF-CEM leukemia is -43.6% (active).
